FEN1 inh-1: human FEN1 inhibition; 390,000 compounds, 0.35% hits; Potency, µM (series often up to 114 µM), for inactives: at the highest dose activity change, negative = inhibition, most hits filed as inhibitors; Recombinant FEN1 flap cleavage, fluorescence, 15 min; P39748; further: potency means the concentration at half of the fitted maximal effect; on the % scale 0 is the no-effect control and ±100 the full control effect; nearly all actives have a fitted effect of over 65% in size
Target sequence (P39748 whole entry, looked up): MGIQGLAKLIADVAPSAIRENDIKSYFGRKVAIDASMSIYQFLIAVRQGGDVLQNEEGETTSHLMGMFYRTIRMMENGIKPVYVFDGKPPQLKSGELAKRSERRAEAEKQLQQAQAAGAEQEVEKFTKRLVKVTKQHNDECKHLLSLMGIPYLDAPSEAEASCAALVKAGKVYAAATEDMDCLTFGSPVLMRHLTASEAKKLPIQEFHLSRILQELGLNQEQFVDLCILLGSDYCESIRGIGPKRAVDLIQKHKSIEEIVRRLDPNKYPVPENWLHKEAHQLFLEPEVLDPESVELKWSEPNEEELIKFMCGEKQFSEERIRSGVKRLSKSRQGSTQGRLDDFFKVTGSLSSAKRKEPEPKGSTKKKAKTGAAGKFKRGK
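Compounds are tested as a concentration series against 10 nM FEN1; after a 15 min room-temperature preincubation, 50 nM substrate starts cleavage, with plate reads at 0 and 15 min. Normalized responses are fitted by a Hill equation.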
WRN helicase inh-1: inhibitors of human WRN helicase; 360,000 compounds, 0.46% hits; Q14191; WRN helicase unwinding, fluorescent forked duplex, kinetic; Potency, µM (top dose mostly 114 µM), inactives show top-dose activity change, negative = inhibition, actives largely listed as inhibitors; further: potency means the concentration at half of the fitted maximal effect; on the % scale 0 is the no-effect control and ±100 the full control effect; nearly all actives have a fitted effect of over 55% in size
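Kinetic fluorescence helicase assay: unwinding of a quenched forked DNA duplex (100 nM final) with 2 mM ATP final raises red fluorescence (525/598 nm). Compounds sat 15 min at room temperature with 20 nM WRN beforehand.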
Pol eta inh-1: DNA polymerase eta (human) inhibition; recombinant Pol eta, fluorescent DNA replication assay; Potency, µM (top dose mostly 114 µM), for inactives: top-dose activity change, negative = inhibition, hits mostly inhibitors; 390,000 compounds, 1.2% hits; further: potency means the concentration at half of the fitted maximal effect; on the % scale 0 is the no-effect control and ±100 the full control effect
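Fluorescent replication assay: 50 nM final substrate added after a 15 min room-temperature compound preincubation with 10 nM enzyme. Signal taken at 0 min and again at 10 min.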
Pol beta inh-1: blocks human DNA polymerase beta activity | Pol beta primer extension/strand displacement, fluorescence kinetic | Potency, µM (top dose mostly 114 µM), inactives show at the top dose activity change, negative = inhibition, most hits filed as inhibitors | 340,000 compounds, 1.3% hits; further: potency means the concentration at half of the fitted maximal effect; on the % scale 0 is the no-effect control and ±100 the full control effect
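Preincubation: enzyme (10 nM) with compound, 15 min, RT. Reaction: substrate added to 50 nM final. Reads: 0 and 10 min. Analysis: normalized, Hill fit.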
Pol kappa inh-1: inhibitors of human DNA polymerase kappa. Q9UBT6. purified Pol kappa, fluorescent DNA synthesis assay, 10 min. Potency, µM (titrated, usually from 107 µM), for the others: top-dose activity, negative = inhibition, actives largely listed as inhibitors. 400,000 compounds, 0.53% hits. AID 588579; further: potency means the concentration at half of the fitted maximal effect; on the % scale 0 is the no-effect control and ±100 the full control effect
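Enzyme at 10 nM met test compounds for 15 min at room temperature. Substrate addition (50 nM final) began the reaction, which was monitored by fluorescence at 0 and 10 min.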
POLI inh: inhibitors of human DNA polymerase iota. Pol iota fluorescent replication assay, 10 min. Potency, µM (titrated, usually from 115 µM), for the others: top-dose activity, negative = inhibition, usual class: inhibitors. 390,000 compounds, 1% hits. AID 588590; further: potency means the concentration at half of the fitted maximal effect
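Fluorescent replication assay read twice, at 0 min and 10 min after adding 50 nM (final) substrate. Enzyme (10 nM) and compounds were first incubated 15 min at room temperature; enzyme-free buffer wells were negative controls.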
Pol beta inh-2: Human Pol beta inhibitor hit validation. shares compounds with Pol beta inh-1. Pol beta primer extension/strand displacement, fluorescence kinetic. Potency, µM, most hits filed as inhibitors. 250 compounds, 87% hits; calls by dose curve; further: potency means the concentration at half of the fitted maximal effect
Klenow inh: Klenow polymerase inhibition, pol beta selectivity check. shares compounds with Pol beta inh-1. AID 540300. activity change, negative = inhibition, % at 57.1 µM. 250 tested, under 10 active. Klenow exo- polymerase counter-screen, fluorescent DNA substrate
HIV RT inh: inhibits HIV-1 reverse transcriptase in counter-screen | HIV-1 RT polymerase activity, counter-screen | activity % (negative = inhibition, positive = activation), % at 57.1 µM | AID 540301 | 250 tested, under 10 active | shares compounds with Pol beta inh-1
POLB inh gel: DNA polymerase beta inhibition, radiolabeled validation; shares compounds with Pol beta inh-1; radiolabeled primer extension gel assay, phosphorimager; inhibition, % at 10 µM; 110 compounds, 91% hits; AID 540325;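 active means inhibition at 10 µM of 30% or more; inconclusive means no clear call, values can overlap the other calls; inactive means inhibition at 10 µM under 30%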
Pol iota confirm: Human Pol iota inhibitor confirmatory assay; shares compounds with Pol kappa inh-1; Pol iota primer extension, TAMRA/BHQ fluorescence; Potency, µM, most hits filed as inhibitors; 1,500 compounds, 77% hits; further: potency means the concentration at half of the fitted maximal effect
Pol kappa inh-2: confirmation of human DNA polymerase kappa inhibitors; shares compounds with Pol eta inh-1; purified Pol-kappa, fluorescent strand-displacement substrate; Potency, µM, most hits filed as inhibitors; 920 compounds, 76% hits; further: potency means the concentration at half of the fitted maximal effect
Pol eta inh-2: confirmation of human DNA polymerase eta inhibitors. shares compounds with Pol eta inh-1. Pol eta primer extension, TAMRA/BHQ fluorescence, 10 min. Potency, µM, hits mostly inhibitors. 2,600 compounds, 64% hits. AID 720502; further: potency means the concentration at half of the fitted maximal effect
FEN1 inh-2: confirmation of human FEN1 inhibitors; FEN1 flap cleavage, TAMRA/BHQ2 fluorogenic DNA substrate; Potency, µM, most hits filed as inhibitors; 880 compounds, 79% hits; shares compounds with FEN1 inh-1; further: potency means the concentration at half of the fitted maximal effect; nearly all actives have a fitted effect of over 60% in size
WRN helicase inh-2: confirmation of human WRN helicase inhibitors; 610 compounds, 63% hits; shares compounds with WRN helicase inh-1; AID 720497; Potency, µM (titrated, usually from 57.1 µM), for inactives: at the highest dose activity, negative = inhibition, actives largely listed as inhibitors; WRN helicase DNA unwinding, fluorescence kinetic; further: potency means the concentration at half of the fitted maximal effect; nearly all actives have a fitted effect of over 65% in size
TO displacement: binds DNA, flagged in WRN inhibitor counterscreen; shares compounds with WRN helicase inh-1; thiazole orange DNA binding displacement, fluorescence; Potency, µM (top dose mostly 57.1 µM), for inactives: at the top dose activity change, negative = inhibition, most hits filed as inhibitors; 610 compounds, 10% hits; AID 720499;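 further: drop in dye fluorescence marks compound binding to DNA; potency means the concentration at half of the fitted maximal effect; on the % scale 0 is the no-effect control and ±100 the full control effect; nearly all actives have a fitted effect of over 60% in size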
BLM helicase inh: counter-screen for WRN helicase inhibitors: human BLM helicase inhibition. Recombinant BLM helicase DNA unwinding, red fluorescence. Potency, µM (top dose mostly 57.1 µM), for inactives: at the top dose activity change, negative = inhibition, hits mostly inhibitors. 610 compounds, 60% hits. shares compounds with WRN helicase inh-1; further: potency means the concentration at half of the fitted maximal effect; nearly all actives have a fitted effect of over 60% in size
The depositor's hits bear a star; [ ] = dose if it differs, or a comment. Most compounds without a hit are left out; they make up all but 2.4% or so of the library. Unless noted, the call rests on the fitted dose curve; in most records, active means well fitted curve in the direction sought with a large enough effect; inconclusive means small, poorly fitted or top-dose-only effect, or another doubt; inactive means no such curve, though single readings can be large; an effect the other way counts as inactive or inconclusive.

Screening O=C(CSc1n[nH]c(-c2ccccc2)n1)c1ccc(O)c(O)c1 returned FEN1 inh-1 -1%, WRN helicase inh-1 16µM*, Pol eta inh-1 40µM*, Pol beta inh-1 16µM*, Pol kappa inh-1 25µM*, POLI inh 18µM*, Pol beta inh-2 32*, Klenow inh -28, HIV RT inh inconclusive, POLB inh gel 25, WRN helicase inh-2 19µM*, TO displacement -2% and BLM helicase inh 19µM*.
NC(N)=Nc1nc(-c2ccccc2)c2ccccc2n1 was read as FEN1 inh-1 inconclusive, WRN helicase inh-1 56%, Pol eta inh-1 -11%, Pol beta inh-1 -23%, Pol kappa inh-1 7%, POLI inh 25% and FEN1 inh-2 inconclusive.
Screening COc1ccc(NC(=O)c2cc(-c3ccco3)nc3ccccc23)cc1S(=O)(=O)N1CCOCC1 returned FEN1 inh-1 inconclusive, WRN helicase inh-1 inconclusive, Pol eta inh-1 16µM*, Pol beta inh-1 2µM*, Pol kappa inh-1 40µM*, POLI inh inconclusive, Pol beta inh-2 10*, Klenow inh -10, HIV RT inh -9, Pol iota confirm 15* and Pol eta inh-2 17*.
Screening COc1ccc2[nH]c3nc(SCC(=O)NNC(=O)c4ccc(OC)c(OC)c4)nnc3c2c1 returned FEN1 inh-1 4%, WRN helicase inh-1 -34%, Pol eta inh-1 inconclusive, Pol beta inh-1 15%, Pol kappa inh-1 3% and POLI inh 0%.
Screening O=C(CC1Sc2ccccc2NC1=O)Nc1cccc(C(=O)O)c1 (stereo not drawn) returned FEN1 inh-1 -20%, WRN helicase inh-1 -18%[57.1 µM], Pol eta inh-1 6.3µM*, Pol beta inh-1 20µM*, Pol kappa inh-1 35µM*, POLI inh 50µM*, Pol beta inh-2 28*, Klenow inh 13, HIV RT inh 29, POLB inh gel 16, Pol iota confirm 42* and Pol eta inh-2 7.6*.

Source: PubChem (National Center for Advancing Translational Sciences (NCATS))
